PubChem BioAssay (NCI)
About 79,000 compounds went through this panel and 15% of them were active in at least one assay; those are over-represented in the sample as a whole. Activity calls are given as the source filed them. No stated cut-off is given here; in the data, active means growth inhibition above about 70%; inactive means the rest.

test: NCI Yeast Anticancer Drug Screen. Data for the mlh1 rad18 strain (AID 175); settings: S. cerevisiae mlh1 rad18 strain growth inhibition; at 50.0 µM; stronger effect = higher value
Method in brief: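 Inhibition values reflect reduced growth of mutant yeast versus vehicle-treated controls following compound exposure; the mutations affect DNA damage repair.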

Row | Structure (SMILES) | growth inhibition
1 | COC(=O)Cc1onc(-c2ccccc2)c1[N+](=O)[O-] | 32% (inactive)
2 | CCOC(=O)c1ccc2c(c1)Cc1c-2cc(Br)c(N)c1Br | 47% (inactive)
3 | O=C(CCl)OCC(CCl)OC(=O)CCl (stereo not given) | 0.6% (inactive)
4 | Nc1nc(CCl)nc(N2CCOCC2)n1 | -20.2% (inactive)
5 | CC(C)(C)C(=O)CN | -2.65% (inactive)
6 | COc1ccc2c(=O)c(-c3ccc(OC)c(OC)c3)c(C)oc2c1 | -4.85% (inactive)
7 | COc1ccc(C(=O)OCc2ccccc2CN2CCCCC2)cc1 | -5.6% (inactive)
8 | BrCC(Br)c1ccc(C(Br)CBr)cc1 (stereo not given) | 12.1% (inactive)
9 | CC(=O)C(C)CCOC1(C)OCCC1C (stereo not given) | 7% (inactive)
10 | O=C(O)C1CCC(C(=O)O)CC1.[NH-]C1CCCCC1[NH-].[Pt+2] (stereo not given) | -70.4% (inactive)
11 | OCC#C[C@@H]1CC[C@H]1C#CCO | -6% (inactive)
12 | NC1=NS(=O)(=O)Nc2nc(-c3ccc(Cl)cc3)c(-c3ccc(Cl)cc3)nc21 | -24.8% (inactive)
13 | Clc1cc(Cl)nc(Cl)n1 | -1.65% (inactive)
14 | C[C@@]12CCC3C1C=C1C(=O)c4cc(O)ccc4C(=O)[C@]1(O2)[C@@]3(C)C=O | 89.7% (active)
15 | COC(=O)/C(C#N)=C/c1cccnc1 | -15.7% (inactive)
16 | O=[N+]([O-])c1cc(Cl)ccc1Nc1ccccc1 | 53.5% (inactive)
17 | O=C1C2=C(OCCO2)C(=O)C2=C1OCO2 | 4.4% (inactive)
18 | c1ccc(CN(CCNc2ccccc2)c2ccccc2)cc1 | 3.7% (inactive)
19 | CCOC(=O)/C(=C\c1ccccc1)c1nc2ccccc2[nH]1 | -13.6% (inactive)
20 | NCCC(=O)OC1CCCc2c(O)c3c(c(O)c21)C(=O)c1ccccc1C3=O (stereo not given) | 99.2% (active)

Row | Structure (SMILES) | growth inhibition
21 | CC(CO)(CO)CN1CCCCC1 | 1.8% (inactive)
22 | Nc1cc(C(F)(F)F)ccc1[N+](=O)[O-] | 22.4% (inactive)
23 | O=C(O)c1ccc(F)c([N+](=O)[O-])c1 | 12.4% (inactive)
24 | O=C(NCCCl)NCc1cccc2c1CCCC2 | -24.2% (inactive)
25 | O=[N+]([O-])[C@@H]1C[C@@H]2C=C[C@H]1CC2 | 0.15% (inactive)
26 | O=C(Nn1c(-c2ccccc2)nc2ccccc2c1=O)c1cccc([N+](=O)[O-])c1 | 3.85% (inactive)
27 | CN1C(=O)C(C)(O)Sc2ccccc21 (stereo not given) | 0.1% (inactive)
28 | COc1ccc2ccccc2c1C1OC(=O)c2ccccc21 (stereo not given) | 52.5% (inactive)
29 | CCCCCCCCCCCCS(=O)(=O)CCC(=O)c1ccco1 | 7.6% (inactive)
30 | COc1ccc(C)cc1S(=O)(=O)c1c(Cl)cccc1[N+](=O)[O-] | -36.8% (inactive)
31 | CSc1ccc(NC(=S)NN(C)C)cc1 | -7.65% (inactive)
32 | CCCCNc1nc(Cl)nc(C(F)(F)F)c1N | 1.35% (inactive)
33 | Cc1nc2ccccc2c(=O)n1NC(=S)Nc1cccc(Cl)c1 | -26.8% (inactive)
34 | CC1=CCC(C(C)(C)NC(=O)c2ccccc2)C/C1=N/O (stereo not given) | -66.5% (inactive)
35 | CC1(C)C(c2ccccc2)=NN(O)c2ccccc21 | -9.4% (inactive)
36 | Cc1nccnc1N1CCCCC1 | -11.3% (inactive)
37 | COc1ccccc1NC(=O)CC(=O)N1N=C(C)C(N=Nc2ccc(S(N)(=O)=O)cc2)C1=O (stereo not given) | 11.3% (inactive)
38 | NC(=O)SCC(N)C(=O)O (stereo not given) | 6.8% (inactive)
39 | COC(=O)[C@]1(C)CCC[C@]2(C)c3cc(Br)c(C(C)C)cc3CC[C@H]12 | -1.8% (inactive)
40 | COc1cc(OC)c2c(=O)cc(-c3ccc(OC)c(OC)c3OC)oc2c1 | -40.5% (inactive)
